Source: PubChem BioAssay
dFosB activator – enhances mouse delta FosB homodimer DNA binding | P13346 | activation, % at 25 µM | actives 0.99% (n = 340,000) | purified delta FosB, TAMRA-CDK5 oligo fluorescence polarization; percent of positive-control signal above neutral wells;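 active = mean activation above about 17%, with every replicate also reaching it, limit read from the data, passing the limit was not always enough; inconclusive = only one of the two conditions met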
Target sequence (P13346 whole entry, looked up): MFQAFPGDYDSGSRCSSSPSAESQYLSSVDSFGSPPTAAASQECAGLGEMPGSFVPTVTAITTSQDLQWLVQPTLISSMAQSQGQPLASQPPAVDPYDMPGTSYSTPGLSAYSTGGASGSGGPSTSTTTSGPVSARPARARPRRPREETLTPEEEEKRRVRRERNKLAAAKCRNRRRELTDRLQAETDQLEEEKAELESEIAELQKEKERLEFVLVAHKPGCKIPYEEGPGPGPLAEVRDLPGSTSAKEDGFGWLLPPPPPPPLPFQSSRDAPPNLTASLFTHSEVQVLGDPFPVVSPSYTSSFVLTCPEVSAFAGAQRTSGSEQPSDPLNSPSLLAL
MPTP block – permeability transition pore inhibition; isolated mouse mitochondria, Ca2+ swelling absorbance, 30 min; actives 1.4% (n = 360,000); inhibition, % at 10 µM;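 active = inhibition of 50% or more, scaled per plate between neutral and stimulator controls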;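 also: 0% = DMSO wells given calcium and 100% = 1 mM EGTA wells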
HSP90 refold inh – blocks HSP90-mediated luciferase refolding in reticulocyte lysate. Rabbit reticulocyte lysate, luciferase refolding luminescence, 3 h. inhibition, % at 5.6 µM. actives 0.91% (n = 290,000);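 active = inhibition above the screen-wide mean plus 3 SD, computed separately per campaign, cut at about 16% in these data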;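 also: 0% = DMSO wells and 100% = 60 µM geldanamycin wells; inhibitors lower the luminescence because luciferase stays unfolded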
HSF-1 act – increases HSF-1 driven luciferase reporter signal. actives 1.7% (n = 300,000). NIH3T3-HGL HSF-1 luciferase reporter, MG132, 8 h; 100% = twice DMSO control signal. activation, % at 9 µM;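 active = mean replicate activation of at least 50% with a set share of replicates each reaching 50%; inconclusive = only one of those two conditions met; inactive = mean below 50% and too few replicates reaching it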;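 also: 0% = median of the neutral control wells and 100% = twice that signal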
Platelet DG rel – platelet dense granule release activity; human platelet-rich plasma, SFLLRN dense granule ATP release, luminescence; inhibition, %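 (compounds screened at 7.5 µM in platelet-rich plasma)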; actives 0.22% (n = 300,000); AID 1663;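 active = mean replicate score, as percent of positive control, at or above 50; inconclusive = mean below 50 but at least one replicate at or above 50; inactive = mean and every replicate below 50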
HSF1 inh – HSF1 inhibition; NIH3T3-HGL HSE-luciferase, MG132-induced, luminescence 8 h; hits give low values; activity change, negative = inhibition, % at 7.5 µM (by protocol); actives 0.77% (n = 300,000); AID 2098;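 active = more than half of replicate wells show activity change below -50%, luminescence cut by over half; inconclusive = some wells, but at most half, below -50%; inactive = no replicate well below -50%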;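 also: luciferase reports HSF-1 transcriptional activity via heat shock element; 0% = median of DMSO wells and -100% = zero luminescence signal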
An asterisk follows results filed as active; u = inconclusive; x = no result given. Rows were chosen to be rich in hits. Some 4.9% of all compounds tested hit in one or more screens of this group.

SMILES	dFosB activator	MPTP block	HSP90 refold inh	HSF-1 act	Platelet DG rel	HSF1 inh
OC(CNCC(c1ccc(Cl)cc1Cl)c1c[nH]c2ccccc12)c1ccccc1 (stereo not drawn)	83*	11	10	-37	-7	-31
COc1ccccc1N1CCN(Cc2cc(Br)c(O)c3ncccc23)CC1	-5	2	5	-84	1	-80*
CCOC(=O)c1cnc(Nc2nc3ccccc3o2)nc1CN1CCN(c2ccccc2)CC1	x	x	2	x	x	x
CC(C)(C)OC(=O)[C@H](Cc1ccccc1)NC(=O)c1ncn2c1c(=O)[nH]c1ccc(Br)cc12	x	4	x	x	x	x
CC(C)CCNC1c2ccccc2C(=O)N1Cc1ccccc1 (stereo not drawn)	-12	0	0	54*	0	26
COc1ccc(S(=O)(=O)N(C)C[C@H]2Oc3ccc(NC(=O)Nc4c(C)noc4C)cc3C(=O)N([C@H](C)CO)C[C@@H]2C)cc1	-3	-2	x	x	x	x
CC1CN(C(=O)CS(=O)(=O)Cc2ccccc2)CC(C)O1 (stereo not drawn)	-3	0	-5	60*	15	17
COc1ccc(N=Cc2sc3ccccc3c2Cl)cc1	1	4	1	-45	-2	u
CCc1ccc(-c2nc(CSCC(=O)NC3CC3)c(C)o2)cc1	4	-1	-1	-78	0	-71*
O=c1[nH]c(=S)[nH]c2c1C(c1ccc(Cl)cc1)OC(C1CCCCC1)C2 (stereo not drawn)	x	-2	x	x	x	x
CCC(=O)N1CCN(c2ccc(NC(=O)COc3ccc(C)cc3C)cc2)CC1	-5	1	6	110*	4	97
O=S(=O)(/N=C(/c1ccccc1Cl)N1CCOCC1)c1ccccc1	1	-2	-3	-68	2	-58*
CCOc1cc(N2CCOCC2)c(OCC)cc1NC(=O)c1ccc(OC)c(S(=O)(=O)N2CCOCC2)c1	-1	-2	x	x	x	x
C=CCNC(=S)N/N=C/c1ccc(-c2ccc(Br)cc2)o1	-5	1	1	78*	6	41
Fc1ccccc1Cn1nnc(-c2ccc3c(c2)OCO3)n1	-4	1	-1	83*	-3	52
CC1c2cc3c(cc2CCN1C(=O)c1cccc(F)c1)OCCCO3 (stereo not drawn)	-8	0	4	-21	0	-8
O=C(Nc1ccccc1N1CCCCC1)c1ccc(-c2cccc(Cl)c2)o1	3	29	-1	-8	-12	-1
CC1(C)Cc2cccc(OC(=O)NCCc3ccc(F)cc3)c2O1	x	0	x	x	x	x
CCOc1ccccc1-n1nnnc1SCC(=O)N(C)C1CCS(=O)(=O)C1 (stereo not drawn)	x	0	x	x	x	x
CC1(C)C(=O)Nc2ccccc2N1C(=O)COC(=O)Cc1ccccc1F	-3	0	x	x	x	x
O=C(Cc1c[nH]c2ccccc12)Nc1nccs1	-2	4	1	-1	1	5
C=C1CCC[C@]2(C)C[C@H]3OC(=O)C(CNCCN(CC)CC)[C@H]3CC12 (stereo partly drawn)	-4	-1	7	61*	-5	11
COCCn1c(C)cc(C(=O)CSc2nc3ccccc3o2)c1C	0	4	1	22	-1	12
Cn1c(=O)c2ncn(CC(=O)N/N=C/C=C/c3ccccc3)c2n(C)c1=O	3	0	-2	60*	7	30
c1ccc(-c2nc3c(ccc4ccccc43)[nH]2)nc1	0	-4	-3	58*	u	33
SMILES	dFosB activator	MPTP block	HSP90 refold inh	HSF-1 act	Platelet DG rel	HSF1 inh
Cc1ccccc1Cn1cnc2c(cnn2C(C)(C)C)c1=O	0	15	1	-1	-17	-1
O=C(NN1C(=O)C2C(C1=O)C1C=CC2C12CC2)c1ccc(Cl)cc1 (stereo not drawn)	2	0	3	65*	-16	24
C=CCN1C(=O)/C(=c2\sc3nc(=O)c(Cc4ccccc4Cl)nn3c2=O)c2ccccc21	-8	6	0	8	2	-1
COc1cccc(NC(=S)N(CCCN2CCN(C)CC2)Cc2ccco2)c1	-2	0	0	61*	7	21
COc1ccc(C=O)c(-c2c(-c3ccccc3OC)sc3ccccc23)c1	x	1	x	x	x	x
O=C(O)C1CSC(c2ccc3c(c2)OCO3)N1 (stereo not drawn)	-6	1	-1	-68	-2	-56*
CCC(=O)NC(=S)Nc1ccc(NC(=O)COc2ccc(Cl)cc2Cl)cc1	12	0	1	53*	-5	31
CCn1nc([N+](=O)[O-])c2c(-c3nc4ccccc4o3)c(N)n(CCCOC)c2c1=O	-2	2	1	5	2	1
Cc1ccc(S(=O)(=O)N(C)c2c(C)ccc(S(=O)(=O)N3CCN(C)CC3)c2C)cc1	-7	0	-3	-70	-15	-60*
COc1ccc(C(C(=O)NCc2ccc(F)cc2)N(C(=O)c2csnn2)C2CC2)cc1 (stereo not drawn)	-5	-1	-1	2	7	9
Cc1ccc(-c2csc(N3CCN(c4cc5c(cc4Cl)nc(-c4ccncc4)n5CCN4CCCCC4)CC3)n2)cc1	22*	12	-3	-8	-1	6
CCN(CC)CCNCc1cc(Cl)ccc1OCc1ccccc1F	0	2	2	-71	-2	-61*
CC(C)c1nnc(NC(=O)CCS(=O)(=O)Cc2ccccc2)s1	-1	1	2	11	-20	2
C[C@@H]1CN([C@H](C)CO)C(=O)CCCn2nncc2CO[C@@H]1CN(C)S(=O)(=O)c1ccc2c(c1)OCCCO2	x	0	x	x	x	x
C[C@H]1CN([C@@H](C)CO)C(=O)CCCn2cc(nn2)CO[C@@H]1CN(C)C(=O)Nc1ccc2c(c1)OCO2	x	-2	x	x	x	x
O=c1cc(COc2ccc(Cl)c(Cl)c2)nc2sccn12	8	3	3	57*	-1	35
CC1CCN(CCc2nc3cc(NC(=O)COc4ccc(Cl)cc4)ccc3n2C)CC1	-9	0	2	72*	16	52
O=C(Nc1ccc(-c2nc3ccccc3s2)cc1)C1=COCCO1	-9	4	14	-63	43	-56*
CCOC(=O)c1cc2c(=Cc3ccc(N(C)C)cc3)c3ccccc3n2[n+]1C	46*	32	x	x	x	x
COc1ccc(C=NNC(=O)c2cc(C)oc2C)cc1O	-4	0	x	x	x	x
O=C(Nc1ccc2c(c1)OCCO2)C(=S)NCc1ccccc1	-10	1	2	68*	-3	45
CN(C)C1=NCCN1CCC1CCCC1	3	1	-7	-3	4	0
Nn1c(SCc2ccccc2)nnc1-c1ccco1	-6	0	-1	-74	18	-68*
CC1CN(CC(=O)NCc2ccc(Cl)cc2)CC(C)O1 (stereo not drawn)	-6	-1	-5	-2	-14	-2
COc1ccc(CCNC(=O)c2nn(C)cc2Cl)cc1	-3	-1	4	-18	5	-11
